Source: the supplement of paper PMC11417369
± gives the standard deviation of the averaged measurements. Over roughly 25,000 sequences, “ln(normalized median fluorescence intensity)” has its median near 8.9; the highest 2% begin near 10. The sample holds the highest values, similar sequences and a random draw of the others, so the mix is not that of the screen.

What follows are sequences tested on PfAP2-LT AP2 domain (GST-tagged) (assay: gcPBM binding intensity (ln(normalized median fluorescence intensity)); higher = stronger DNA binding).
In short: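 Binding intensity is defined as the maximum Masliner-normalised natural-log median intensity across replicate spots for either probe orientation. It was measured on an Agilent 4 × 180k array of primer-extended double-stranded 36-bp intergenic genomic probes and negative controls, to which GST-tagged P. falciparum DNA-binding domains made in E. coli were applied for 1 h in 1× PBS with 1% milk, 0.2 mg/ml BSA, 0.5% salmon testes DNA and 0.03% Triton X-100. Detection was by Alexa488 anti-GST antibody and scanning at 488 nm.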
“TAGTGTGCCAAATTAGCACACACATATATACATGAA [CACACA_site8910]” was tested, and the “gcPBM binding intensity (ln)” value was 9.6 ± 0.36. “TTACAAAAAAATAATTGTACATACAATTTCTGTTAT [XGTACX_site877]” was tested, and the “gcPBM binding intensity (ln)” value was 8.71 ± 0.45. With “TATACATACATACATACACACACACCGATATATACA [CACACA_site8184]” the “gcPBM binding intensity (ln)” value was 9.89 ± 0.11. In the case of “CACATACACATACACATACACACGCATAGAAACATA [CACACA_site2136]”, the “gcPBM binding intensity (ln)” value is reported as 9.71 ± 0.28. With “ACATGTAATATAATGTGTACATATACAAAGGTATAT [XGTACX_site4145]” the “gcPBM binding intensity (ln)” value was 9.34 ± 0.59. For “TGTATATATTTGTGCACACCAAAGTTTGATTTTATT [CACACA_site1860]”, the “gcPBM binding intensity (ln)” value was 9.3 ± 0.42. For “CACGCACGCACATACACACACATACACATATAAATA [CACACA_site6907]”, the “gcPBM binding intensity (ln)” value was 9.72 ± 0.45. In the case of “CAAGAAAATGGACACACACACATATATATATATATA [CACACA_site6010]”, the “gcPBM binding intensity (ln)” value is reported as 10.37 ± 0.092. With “TATACATATATATACACACACACATATATATATATA [CACACA_site1299]” the “gcPBM binding intensity (ln)” value was 9.9 ± 0.42. “ATAGTTACACGCCAAAAAAAAAAAAAAAAAAAAAAA [CACACA_negctrl_site1133]” was tested, and the “gcPBM binding intensity (ln)” value was 8.21 ± 0.42. For “CTTATGTTTTTTAAGTGTACATATTATACGTATTAT [XGTACX_site1176]”, the “gcPBM binding intensity (ln)” value was 9.02 ± 0.42. With “TTATATTCTTTTCTCTTTCTACTTTTTTTTTTTTTT [XGTACX_negctrl_site317]” the “gcPBM binding intensity (ln)” value was 8.45 ± 0.69. For “CATATACTCGGACACACACACACACCGACAAAAAAA [CACACA_site4433]”, the “gcPBM binding intensity (ln)” value was 10.1 ± 0.41. In the case of “TAATATACATAATAATGTACATATTTTCATATATAC [XGTACX_site6913]”, the “gcPBM binding intensity (ln)” value is reported as 8.74 ± 0.35. “AAAACATAACATTGTTGTACTACTAATAAAATAAGT [XGTACX_site6149]” was tested, and the “gcPBM binding intensity (ln)” value was 8.8 ± 0.52. “TGTACACCCAGAAATGCACACACATATATATATATA [CACACA_site8716]” was tested, and the “gcPBM binding intensity (ln)” value was 9.94 ± 0.29. For “TATAGATACATATACACACACACACCCACATATATA [CACACA_site3436]”, the “gcPBM binding intensity (ln)” value was 9.94 ± 0.11. In the case of “ATTAAAAAAATTAAAAGTACACATATTTCAATGATA [XGTACX_site5606]”, the “gcPBM binding intensity (ln)” value is reported as 8.43 ± 0.41. In the case of “CATACACAGAAACACACACACATATATACATATATA [CACACA_site1094]”, the “gcPBM binding intensity (ln)” value is reported as 9.98 ± 0.24. With “AACATATACACGAACACACACACATATATATATATA [CACACA_site502]” the “gcPBM binding intensity (ln)” value was 10.3 ± 0.26. “GGAAAAAAATATAAAAGTACTTTTTATTTATTTTAT [XGTACX_site7418]” was tested, and the “gcPBM binding intensity (ln)” value was 8.4 ± 0.51. For “AATAATAAACACAATCAAATAAAATATGAAATATAA [GTGCAC_negctrl_site307]”, the “gcPBM binding intensity (ln)” value was 8.84 ± 0.49. For “TATAAATAAAAACACACACACACATATATATATATA [CACACA_site2268]”, the “gcPBM binding intensity (ln)” value was 10.2. In the case of “GCACGAAACAATGTATATATATATATATATATATAT [GTGCAC_negctrl_site412]”, the “gcPBM binding intensity (ln)” value is reported as 10.32 ± 0.078. For “AAAAAAAAAAAACACACACACACACTAATATATAAA [CACACA_site8302]”, the “gcPBM binding intensity (ln)” value was 10.3 ± 0.35. “ATATAATAAAATGACACACGCATATATATATATATA [CACACA_site2789]” was tested, and the “gcPBM binding intensity (ln)” value was 9.955 ± 0.021. In the case of “TATATCTCATAGTATACACACACACCCACCCACATA [CACACA_site8513]”, the “gcPBM binding intensity (ln)” value is reported as 9.9 ± 0.23. In the case of “CACTAAAATGGACACACACACACACCGATATATATA [CACACA_site6139]”, the “gcPBM binding intensity (ln)” value is reported as 10.1 ± 0.23. “GCACACACAAAAAAAGCATGCATACTAGCTATTTTT [TGCATGCA_site18]” was tested, and the “gcPBM binding intensity (ln)” value was 9.37 ± 0.42. With “TTAAACTTGAAACACACACACACACCCATATAAAAA [CACACA_site758]” the “gcPBM binding intensity (ln)” value was 10.1 ± 0.064.
